Test systems include T-47D breast; BT-549 breast; MDA-MB-435 melanoma; SW-620 colon; MCF7 breast; HCT-116 colon; HCC-2998 colon; KM12 colon.
Holding throughout (test): NCI-60 one-dose screen, 48 h (100 = growth as untreated, 0 = no growth, -100 = all killed)
Holding throughout (settings): 10 µM

Compounds without any hit were thinned out: in the full panel of roughly 83,000, 20% have a hit.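 48-hour exposure, single concentration, 96-well plates; percent growth endpoint where 0 means no net growth. Active: below 10.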 A number with no mark means an inactive call. The source made the active and inactive calls.

Consider `O=C1NN(c2ccccc2)C(c2cccnc2)=N/C1=C\c1cccnc1`, for which the growth in the assay on T-47D breast is 96.7%; in the assay with BT-549 breast, 101%; with MDA-MB-435 melanoma it was 92.4%; with SW-620 colon, 110%; in the assay on MCF7 breast, 92.1%; in the assay on HCT-116 colon, 91.9%. In addition, the growth with HCC-2998 colon was 99%; in the assay on KM12 colon, 95%.
In the case of `CCOC(=O)Nc1ccc2c(c1)C(=O)N(CC)c1ccccc1O2`, the growth with T-47D breast was 73.4%; in the assay on BT-549 breast, 26.2%; in the assay on MDA-MB-435 melanoma, -17.1% (active); in the assay on SW-620 colon it was 32.7%; in the assay on MCF7 breast it was 14.2%; with HCT-116 colon, 9.54% (active). The values for the growth with HCC-2998 colon and in the assay on KM12 colon were 18.2% and 14.7%, respectively.
As for `CC(=O)Nc1ccc2c(c1)C(N1CC3CCC(CC3)C1)c1ccccc1-2` (stereo unspecified), the growth is 66.6% with T-47D breast; 126% with BT-549 breast; 99.4% in the assay with MDA-MB-435 melanoma; 83.8% in the assay with SW-620 colon; 96.7% in the assay with MCF7 breast; 71.9% in the assay with HCT-116 colon. Moreover, the growth in the assay on HCC-2998 colon is 99.5%; in the assay on KM12 colon, 80.7%.
Turning to `COCCOC(=O)NC(=O)Nc1ccc(C(=O)c2ccc(Cl)cc2)cc1`, the growth in the assay with T-47D breast is 16.5%; in the assay on BT-549 breast it was 37.8%; in the assay on MDA-MB-435 melanoma, 6.97% (active); in the assay with SW-620 colon, 30.4%; in the assay with MCF7 breast, 19.5%; with HCT-116 colon, 30.5%. Also, the results for the growth with HCC-2998 colon and in the assay on KM12 colon were 47.3% and 29%, respectively.
Turning to `CC(=O)O[C@H]1CC[C@@]2(C)[C@@H](CC[C@@H]3[C@@H]2CC[C@]2(C)C=C(C=O)C[C@@H]32)C1`, the growth was 33.6% in the assay on T-47D breast; 68.5% in the assay with BT-549 breast; 57.8% in the assay with MDA-MB-435 melanoma; 30.1% with SW-620 colon; 7.05% (active) in the assay with MCF7 breast; -19.3% (active) in the assay with HCT-116 colon. The growth is 92.5% in the assay with HCC-2998 colon and 107% with KM12 colon.
With `COc1ccc(-c2[nH]ncc2-c2cc(OC)c(OC)c(OC)c2)cc1`, the growth in the assay with T-47D breast was 58.1%; with BT-549 breast, -6.65% (active); with MDA-MB-435 melanoma it was -48% (active); in the assay with SW-620 colon, 23.6%; in the assay on MCF7 breast, 6.61% (active); in the assay with HCT-116 colon, 2.61% (active). In addition, the growth was -3.98% (active) in the assay with HCC-2998 colon and -8.7% (active) with KM12 colon.
In the case of `Fc1ccc2[nH]c3c(NCCCN4CCOCC4)ncnc3c2c1`, the growth in the assay on T-47D breast was 54.6%; in the assay with BT-549 breast, 96.4%; in the assay on MDA-MB-435 melanoma it was 88.3%; with SW-620 colon, 69.6%; in the assay on MCF7 breast, 84.7%; with HCT-116 colon, 47.4%. Further, the growth in the assay on HCC-2998 colon was 75.4%.
On to `CC(C)C[C@H](NC(=O)CCn1ccc2ccccc2c1=O)B(O)O`, for which the growth was 27.6% in the assay with T-47D breast; 43.4% in the assay with BT-549 breast; -39.6% (active) in the assay with MDA-MB-435 melanoma; 34.1% with SW-620 colon; 33.9% in the assay on MCF7 breast; 16.9% in the assay with HCT-116 colon. The values for the growth with HCC-2998 colon and with KM12 colon were 59.9% and 68.8%, respectively.
Take `Cc1cc(Cl)ccc1Nc1nc(C(F)(F)F)ccc1C(=O)N/N=C/c1ccccc1Cl`: the growth in the assay on T-47D breast was 22%; in the assay on BT-549 breast, -12.1% (active); with MDA-MB-435 melanoma, 16.4%; in the assay with SW-620 colon, 19.9%; with MCF7 breast, 16.2%; with HCT-116 colon, 7.23% (active). The growth is 16.7% with HCC-2998 colon and 14.8% in the assay on KM12 colon.
For `O=C(OCc1ncc(-c2ccc(C(F)(F)F)cc2)c(NC2CCCCCC2)n1)c1c(F)c(F)c(F)c(F)c1F`, the growth with T-47D breast is 28.3%; in the assay on BT-549 breast, 67.8%; in the assay with MDA-MB-435 melanoma, 57.3%; with SW-620 colon, 64.5%; with MCF7 breast, 51%; in the assay on HCT-116 colon it was 52.6%. For the same compound, the results for the growth in the assay on HCC-2998 colon and in the assay on KM12 colon were 84.2% and 45.6%, respectively.
On to `CCCc1c(CC)c(=N)c2ccccc2n1C`, for which the growth in the assay on T-47D breast was 73%; in the assay on BT-549 breast, 81.8%; in the assay with MDA-MB-435 melanoma it was 7.61% (active); in the assay on SW-620 colon, 57.8%; with MCF7 breast, 32%; in the assay with HCT-116 colon it was 27.7%. Moreover, the growth with HCC-2998 colon is 15.5%.
As for `COc1cc(C2=Nc3c/c(=C\c4c(O)[nH]c5ccc(Cl)cc45)ccc3=N2)cc(OC)c1OC`, the growth in the assay with T-47D breast is 48.5%; in the assay on BT-549 breast it was -28.2% (active); in the assay with MDA-MB-435 melanoma it was -65.7% (active); in the assay with SW-620 colon it was -48.2% (active); in the assay with MCF7 breast, -41.8% (active); with HCT-116 colon it was -51.4% (active). For the same compound, the growth in the assay with HCC-2998 colon was 66.3%; in the assay with KM12 colon it was 5.27% (active).
Take `O=C(/C=C/c1nnc2n(Cc3ccccc3)c(=O)c3c4c(sc3n12)CCCC4)c1ccccc1`: the growth is -39.2% (active) in the assay with T-47D breast; 82.4% in the assay on BT-549 breast; 93.2% in the assay on MDA-MB-435 melanoma; 9.38% (active) in the assay on SW-620 colon; 64.3% with MCF7 breast; 44.1% in the assay with HCT-116 colon. Besides, the growth with HCC-2998 colon is 87.8%; in the assay on KM12 colon, 55.2%.
Take `CNC(=O)c1cc(Oc2ccc(NC(=O)Nc3ccc(Cl)c(OC4CCCCC4)c3)c(F)c2)ccn1`: the growth in the assay with T-47D breast was 5.13% (active); in the assay on BT-549 breast, 72.6%; in the assay with MDA-MB-435 melanoma it was 45.3%; in the assay on SW-620 colon, 62.9%; in the assay with MCF7 breast, 27.8%; in the assay on HCT-116 colon, 11.9%. Moreover, the figures for the growth with HCC-2998 colon and with KM12 colon were 82.6% and 26.2%, respectively.
Regarding `COc1cc(-c2cc(/C=C/C(C)=O)[nH]n2)cc(OC)c1OC`, the growth in the assay on T-47D breast is 32.2%; in the assay with BT-549 breast, 71.7%; in the assay on MDA-MB-435 melanoma it was 61.8%; in the assay on SW-620 colon it was 74.3%; in the assay on MCF7 breast it was 41%; in the assay on HCT-116 colon it was 39%. The growth in the assay on HCC-2998 colon was 103%; in the assay on KM12 colon it was 72%.
As to `COc1cc(OC)cc(-c2n/c(=C\c3c(O)[nH]c4ccc(OC)cc34)cc3c2=Nc2ccccc2-3)c1`, the growth in the assay on T-47D breast was 109%; in the assay with BT-549 breast, 92.3%; in the assay on MDA-MB-435 melanoma, 67.2%; in the assay on SW-620 colon, 46.9%; in the assay with MCF7 breast, -64.9% (active); in the assay with HCT-116 colon, 13.7%. Besides, the growth in the assay on HCC-2998 colon was 22.2%; in the assay with KM12 colon, -49.8% (active).

Source of the values: PubChem BioAssay (NCI).
